PubChem BioAssay
Calls of active or inactive are those of the source.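 How the source made its calls, unless noted: active means response below a set limit, under 55% cells CD8-positive and vesicle-bound, and CD8 cells' 90th-percentile brightness under 279; inactive means the rest.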

How the values were obtained:
[1] = inhibitors of CD8+ T cell-vesicle binding, pilot screen, LFA-1/ICAM-1 modulator project, MLPCN validation set, flow cytometry (AID 2523); conditions: 2C mouse CD8+ T cells, at 7 µM, stronger effect = lower value; double positive events: measured here: CD8+/vesicle+ event percentage;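 on vesicle binding response: mean PE anti-B7-1 fluorescence of CD8+ cells relative to row control; 100% = QL9-loaded vesicles with DMSO vehicle in the same plate row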
[2] = biological target: Integrin beta-1 (Homo sapiens) + Integrin alpha-4 (Homo sapiens) (UniProt P13612+P05556); test: inhibition of HUTS-21 binding to VLA-4, pilot screen, VLA-4 allosteric modulator project, U937 cells, HUTS-21 mAb, flow cytometry, validation set (AID 2674;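 active means inhibition above 50%, about 3 SD of the validation set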;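 further: antibody binding induced by the VLA-4 ligand LDV present at three times its Kd; 0% = LDV ligand with antibody and no compound and 100% = antibody without LDV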); conditions: HUTS-21 LIBS mAb binding, at 6.7 µM, stronger effect = higher value, binding induced by LDV ligand
Integrin beta-1 (Homo sapiens) + Integrin alpha-4 (Homo sapiens), sequence (P05556 whole entry, looked up): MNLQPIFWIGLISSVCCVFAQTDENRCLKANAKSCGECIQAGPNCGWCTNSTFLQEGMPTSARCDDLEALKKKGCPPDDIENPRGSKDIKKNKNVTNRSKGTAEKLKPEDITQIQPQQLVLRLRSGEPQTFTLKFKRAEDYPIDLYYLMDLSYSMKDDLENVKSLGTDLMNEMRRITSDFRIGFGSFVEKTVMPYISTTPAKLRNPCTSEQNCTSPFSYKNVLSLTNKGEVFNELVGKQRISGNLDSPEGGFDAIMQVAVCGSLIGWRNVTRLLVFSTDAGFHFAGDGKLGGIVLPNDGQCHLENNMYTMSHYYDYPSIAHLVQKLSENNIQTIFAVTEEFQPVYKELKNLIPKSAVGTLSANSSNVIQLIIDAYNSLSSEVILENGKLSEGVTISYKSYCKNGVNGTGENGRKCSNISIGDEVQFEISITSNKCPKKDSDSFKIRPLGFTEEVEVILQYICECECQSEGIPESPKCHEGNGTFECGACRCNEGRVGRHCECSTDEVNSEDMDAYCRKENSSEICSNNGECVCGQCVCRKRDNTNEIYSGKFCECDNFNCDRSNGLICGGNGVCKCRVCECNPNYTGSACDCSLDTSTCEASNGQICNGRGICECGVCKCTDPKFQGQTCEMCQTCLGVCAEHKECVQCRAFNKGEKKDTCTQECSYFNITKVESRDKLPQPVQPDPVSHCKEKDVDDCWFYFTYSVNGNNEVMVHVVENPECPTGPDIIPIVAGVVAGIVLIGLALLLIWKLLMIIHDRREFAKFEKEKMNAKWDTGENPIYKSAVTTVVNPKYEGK
Integrin beta-1 (Homo sapiens) + Integrin alpha-4 (Homo sapiens), sequence (P13612 whole entry, looked up): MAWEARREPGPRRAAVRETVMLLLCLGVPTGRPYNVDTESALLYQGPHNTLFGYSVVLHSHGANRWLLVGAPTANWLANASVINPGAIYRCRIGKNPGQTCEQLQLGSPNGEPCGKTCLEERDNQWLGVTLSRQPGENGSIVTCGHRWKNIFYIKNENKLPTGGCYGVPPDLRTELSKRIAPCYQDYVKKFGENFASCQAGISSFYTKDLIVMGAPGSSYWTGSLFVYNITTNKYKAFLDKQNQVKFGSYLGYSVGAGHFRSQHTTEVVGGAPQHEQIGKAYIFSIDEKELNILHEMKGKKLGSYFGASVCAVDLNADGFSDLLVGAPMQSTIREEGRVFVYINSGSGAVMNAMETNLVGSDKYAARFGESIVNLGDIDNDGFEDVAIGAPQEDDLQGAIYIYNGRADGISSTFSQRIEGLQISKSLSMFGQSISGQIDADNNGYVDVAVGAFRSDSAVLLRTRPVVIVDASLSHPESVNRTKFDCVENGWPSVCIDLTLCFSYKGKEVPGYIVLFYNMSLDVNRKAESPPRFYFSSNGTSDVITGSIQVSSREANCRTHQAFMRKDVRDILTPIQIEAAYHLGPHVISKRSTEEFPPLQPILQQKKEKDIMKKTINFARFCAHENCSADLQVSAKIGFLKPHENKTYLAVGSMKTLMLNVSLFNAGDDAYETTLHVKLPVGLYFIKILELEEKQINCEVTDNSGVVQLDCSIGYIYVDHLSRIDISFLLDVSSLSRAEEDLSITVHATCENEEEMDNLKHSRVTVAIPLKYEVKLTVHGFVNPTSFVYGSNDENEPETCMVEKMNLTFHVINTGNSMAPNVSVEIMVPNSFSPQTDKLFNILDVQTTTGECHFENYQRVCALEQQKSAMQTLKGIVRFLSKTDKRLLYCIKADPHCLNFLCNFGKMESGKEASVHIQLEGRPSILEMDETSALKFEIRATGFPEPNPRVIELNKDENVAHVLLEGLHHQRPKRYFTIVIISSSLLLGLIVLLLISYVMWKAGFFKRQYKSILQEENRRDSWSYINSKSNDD

[3] = superoxide lowering in aged yeast cells, pilot screen, validation compound set (AID 2706;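 active means superoxide response below 65% of plate, a cut near 3 SD across the whole screen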;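 further: yeast exposed to compound for one week at 30 degrees C before staining; 100% = mean of all compound wells on the same plate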); conditions: S. cerevisiae aging, superoxide DHE fluorescence; at 10 µM, stronger effect = lower value
[4] = biological target: Beta-adrenergic receptor kinase 1 (Homo sapiens) (UniProt P25098); test: GRK2 binders displacing RNA aptamer, biochemical, validation, human GRK2, bead flow cytometry (AID 488806;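 active means aptamer binding inhibition above 30%, about 3 SD of noise from non-fluorescent compounds; inactive means inhibition at or below 30%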); conditions: bead-bound GRK2, FAM-aptamer displacement, at 10 µM, stronger effect = higher value
Beta-adrenergic receptor kinase 1 (Homo sapiens), sequence (P25098 whole entry, looked up): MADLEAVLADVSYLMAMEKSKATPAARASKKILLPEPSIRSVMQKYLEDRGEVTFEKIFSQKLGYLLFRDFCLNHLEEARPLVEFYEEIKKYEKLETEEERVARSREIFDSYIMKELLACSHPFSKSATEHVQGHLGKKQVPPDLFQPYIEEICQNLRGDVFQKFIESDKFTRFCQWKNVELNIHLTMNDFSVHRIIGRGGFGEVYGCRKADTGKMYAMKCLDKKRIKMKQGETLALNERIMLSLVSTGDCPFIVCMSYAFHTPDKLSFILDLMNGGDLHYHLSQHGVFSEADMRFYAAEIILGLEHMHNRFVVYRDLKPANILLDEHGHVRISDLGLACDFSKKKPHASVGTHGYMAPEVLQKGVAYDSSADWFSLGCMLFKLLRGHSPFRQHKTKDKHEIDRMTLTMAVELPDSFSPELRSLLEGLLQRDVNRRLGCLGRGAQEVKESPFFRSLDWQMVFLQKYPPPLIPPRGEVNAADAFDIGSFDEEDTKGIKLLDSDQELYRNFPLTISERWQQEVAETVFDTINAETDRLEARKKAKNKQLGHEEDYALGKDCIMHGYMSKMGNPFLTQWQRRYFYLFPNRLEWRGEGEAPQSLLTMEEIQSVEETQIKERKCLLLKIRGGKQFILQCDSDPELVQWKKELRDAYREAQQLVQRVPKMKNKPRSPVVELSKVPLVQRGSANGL

[5] = biological target: Beta-2 adrenergic receptor (Homo sapiens) (UniProt P07550); test: beta2AR agonists driving receptor internalization, pilot screen, cell-based, FAP fluorogen, flow cytometry, validation set (AID 504459;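 active means percent response above 42, roughly 3 SD of non-fluorescent test compounds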;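 further: agonist-driven loss of surface beta2AR via internalization measured by FAP dye flow cytometry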); conditions: Am2.2-beta2AR cells, FAP surface receptor flow cytometry; at 10 µM; stronger effect = higher value
Beta-2 adrenergic receptor (Homo sapiens), sequence (P07550 whole entry, looked up): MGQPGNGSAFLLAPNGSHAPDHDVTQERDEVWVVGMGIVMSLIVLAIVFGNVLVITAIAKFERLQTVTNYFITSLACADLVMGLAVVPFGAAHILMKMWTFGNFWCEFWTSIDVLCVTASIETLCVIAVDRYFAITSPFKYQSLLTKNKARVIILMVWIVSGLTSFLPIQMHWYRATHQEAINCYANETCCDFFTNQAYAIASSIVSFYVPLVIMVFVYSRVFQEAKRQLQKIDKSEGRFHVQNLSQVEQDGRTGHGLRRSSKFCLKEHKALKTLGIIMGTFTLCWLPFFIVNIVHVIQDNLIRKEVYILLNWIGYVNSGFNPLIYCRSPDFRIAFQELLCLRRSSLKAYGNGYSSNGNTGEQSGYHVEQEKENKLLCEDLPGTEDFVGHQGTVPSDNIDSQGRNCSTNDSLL

[6] = biological target: AP-2 complex subunit beta (Homo sapiens) (UniProt P63010); test: inhibitors of arrestin peptide binding to AP2, pilot screen, biochemical, validation set, GST-AP2 beads, flow cytometry (AID 504541;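 active means inhibition above 54%, about 3 SD of non-fluorescent compounds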;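 further: AP2 carries R879A mutation and is captured from E. coli lysate; bead-bound FITC arrestin peptide fluorescence measuring arrestin peptide binding to AP2; 0% = DMSO wells and 100% = excess unlabeled arrestin peptide control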); conditions: FITC arrestin peptide, at 10 µM, stronger effect = higher value, AP2 beta2 appendage fragment, R879A mutant
AP-2 complex subunit beta (Homo sapiens), sequence (P63010 whole entry, looked up, the tested form may be a part, one chain of several): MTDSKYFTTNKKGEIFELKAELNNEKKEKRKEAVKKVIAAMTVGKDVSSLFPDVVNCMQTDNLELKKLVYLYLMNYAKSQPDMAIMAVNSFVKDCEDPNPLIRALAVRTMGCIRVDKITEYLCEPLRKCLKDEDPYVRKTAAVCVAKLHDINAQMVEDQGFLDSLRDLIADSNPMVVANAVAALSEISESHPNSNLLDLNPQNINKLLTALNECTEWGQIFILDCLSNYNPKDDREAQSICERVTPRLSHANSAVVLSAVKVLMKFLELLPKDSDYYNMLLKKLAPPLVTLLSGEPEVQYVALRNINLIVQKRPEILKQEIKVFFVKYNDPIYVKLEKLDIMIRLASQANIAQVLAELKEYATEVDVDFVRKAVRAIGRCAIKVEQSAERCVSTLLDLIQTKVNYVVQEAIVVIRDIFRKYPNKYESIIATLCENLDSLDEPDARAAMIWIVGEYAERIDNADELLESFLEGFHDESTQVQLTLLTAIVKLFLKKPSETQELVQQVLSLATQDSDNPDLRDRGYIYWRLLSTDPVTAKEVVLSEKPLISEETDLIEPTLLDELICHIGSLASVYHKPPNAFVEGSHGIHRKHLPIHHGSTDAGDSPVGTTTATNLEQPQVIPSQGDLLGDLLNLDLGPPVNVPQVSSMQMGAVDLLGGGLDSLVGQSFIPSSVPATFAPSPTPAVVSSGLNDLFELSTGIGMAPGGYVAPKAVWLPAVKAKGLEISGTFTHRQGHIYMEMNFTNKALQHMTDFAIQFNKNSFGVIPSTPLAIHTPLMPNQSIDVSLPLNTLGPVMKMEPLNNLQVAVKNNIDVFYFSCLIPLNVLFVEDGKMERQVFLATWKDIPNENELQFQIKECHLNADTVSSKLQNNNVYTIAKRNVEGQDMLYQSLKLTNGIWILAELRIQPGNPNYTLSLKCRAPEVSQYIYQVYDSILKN

[7] = yeast V-ATPase proton transport modulators, S. cerevisiae, pHLuorin, HTS validation (AID 504600; in the data active means response above about 15%;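 further: plate controls were DMSO for no effect and reference compound for full effect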); conditions: S. cerevisiae pHLuorin cytosolic pH, at 10 µM, stronger effect = higher value
[8] = test system: anti-desmoglein-3 scFv antibody binding to human DSG3; test: inhibitors of anti-DSG3 scFv binding to DSG3, pilot screen, biochemical, validation compound set, bead-based, flow cytometry (AID 588368;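 active means binding below the plate cutoff, the plate median minus 3 SD, with a reading above zero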;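 further: signal is the median channel fluorescence of bead-bound GFP antibody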); conditions: Protein G beads, DSG3-Fc, scFv-GFP binding, at 10 µM, stronger effect = lower value
[9] = inhibitors of fungal efflux pumps CDR1, CDR2, MDR1, pilot screen, validation compound set, multiplex, phenotypic (AID 588506;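 active means efflux inhibition above 0.42, the validation set average plus 4 SD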;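 further: Nile Red retained in cells so higher fluorescence means more efflux inhibition; 0 = negative control wells and 1 = enniatin B 25 µM full block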); conditions: S. cerevisiae pump-expressing triplex, Nile Red efflux flow cytometry; at 10 µM; stronger effect = higher value; the pumps come from Candida albicans
[10] = biological target: ATP-binding cassette sub-family B member 6 (Homo sapiens) (UniProt Q9NP58); test: ABCB6 transporter inhibitors, pilot screen, K562-ABCB6 cells, flow cytometry, validation set (AID 588550;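 active means inhibition above the screen-wide mean plus 3 SD, about 51%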;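 further: 0% = DMSO wells and 100% = benzethonium chloride 70 µM positive control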); conditions: K562-ABCB6 porphyrin accumulation, 1 h, at 10 µM, stronger effect = higher value
ATP-binding cassette sub-family B member 6 (Homo sapiens), sequence (Q9NP58 whole entry, looked up): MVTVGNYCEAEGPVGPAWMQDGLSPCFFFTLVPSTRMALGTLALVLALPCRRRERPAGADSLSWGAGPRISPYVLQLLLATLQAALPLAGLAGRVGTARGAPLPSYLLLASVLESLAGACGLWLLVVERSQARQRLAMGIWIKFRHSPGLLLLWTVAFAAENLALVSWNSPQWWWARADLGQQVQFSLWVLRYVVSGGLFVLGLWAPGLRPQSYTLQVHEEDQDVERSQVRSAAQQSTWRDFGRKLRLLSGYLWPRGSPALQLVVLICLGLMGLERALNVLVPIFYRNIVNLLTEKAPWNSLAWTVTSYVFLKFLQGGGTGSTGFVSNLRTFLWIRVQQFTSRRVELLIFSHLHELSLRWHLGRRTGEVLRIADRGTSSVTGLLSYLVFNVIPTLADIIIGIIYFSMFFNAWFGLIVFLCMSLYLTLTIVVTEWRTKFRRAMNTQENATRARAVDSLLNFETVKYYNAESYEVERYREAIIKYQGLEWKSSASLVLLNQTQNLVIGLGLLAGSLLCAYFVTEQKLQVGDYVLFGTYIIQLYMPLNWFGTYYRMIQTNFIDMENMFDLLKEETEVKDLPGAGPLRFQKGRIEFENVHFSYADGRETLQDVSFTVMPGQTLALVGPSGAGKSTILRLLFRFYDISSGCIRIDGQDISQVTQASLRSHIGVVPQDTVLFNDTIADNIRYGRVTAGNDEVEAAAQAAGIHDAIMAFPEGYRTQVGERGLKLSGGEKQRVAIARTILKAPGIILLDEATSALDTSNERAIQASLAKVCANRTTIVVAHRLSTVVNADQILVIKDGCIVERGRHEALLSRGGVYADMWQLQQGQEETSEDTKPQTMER

[11] = promoters of myeloid differentiation in arrested cells, primary screen, cell-based, GFP/MAC1 double positive, flow cytometry, validation set (AID 588685;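 active means differentiation response of at least 50%, scaled between solvent and reference control, from cells with both markers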;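 further: compound exposure lasts four days before antibody staining and flow analysis; 0% = DMSO wells and 100% = 5 µM fulvestrant positive control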); conditions: ER-HoxA9 marrow cells, stronger effect = higher value, normalized: vehicle 0, fulvestrant 100

| Compound | double positive events [1] [%] | vesicle binding response [1] | inhibition [2] | superoxide response (% of plate) [3] | aptamer binding inhibition [4] | response [5] | inhibition [6] | response [7] | binding (% of control) [8] | efflux inhibition (fraction of control) [9] | inhibition [10] | differentiation response [11] |
| --- | --- | --- | --- | --- | --- | --- | --- | --- | --- | --- | --- | --- |
| CC(C)Cc1nc(NCCN2CCOCC2)c(C#N)c2c1COC(C)(C)C2 | 61.1 | 159% (inactive) | 7.4% (inactive) | 93.4% (inactive) | -1% (inactive) | -20.4% (inactive) | -18.1% (inactive) | 3.4% (inactive) | 104% (inactive) | 0.08 (inactive) | -5% (inactive) | -15.8% (inactive) |
| CC(C)OC(=O)CC1C(=O)NCCN1C(=S)NC(=O)c1ccccc1Cl (configuration not stated) | 57.9 | 115% (inactive) | -5.11% (inactive) | 94.8% (inactive) | 1% (inactive) | 11.7% (inactive) | 7.65% (inactive) | -6.29% (inactive) | 111% (inactive) | 0 (inactive) | -197% (inactive) | -10.4% (inactive) |
| CC(=O)N1CC23C=CC(CC2CC12CCCCCC2)O3 (configuration not stated) | 61.4 | 200% (inactive) | 3.99% (inactive) | 102% (inactive) | 8% (inactive) | -21.9% (inactive) | -0.87% (inactive) | -29.7% (inactive) | 104% (inactive) | -0.09 (inactive) | 0% (inactive) | 0% (inactive) |
| Cc1oc2c(CN3CCCC3)c(O)ccc2c(=O)c1-c1ccc(Cl)cc1 | 75.9 | 328% (inactive) | 3.14% (inactive) | 81.5% (inactive) | 1% (inactive) | -23.2% (inactive) | 6.26% (inactive) | -0.55% (inactive) | 96.9% (inactive) | 0 (inactive) | 10% (inactive) | -1.05% (inactive) |
| Cc1cccc(N2C(=O)C3C(c4ccccc4)OC4(C(=O)c5ccccc5C4=O)C3C2=O)c1 (configuration not stated) | 56.8 | 143% (inactive) | -5.89% (inactive) | 110% (inactive) | 3% (inactive) | 1.5% (inactive) | 6.34% (inactive) | -0.37% (inactive) | 104% (inactive) | 0.33 (inactive) | 5% (inactive) | -12% (inactive) |
| O=C(c1ccccc1)N1CCN(C(=O)c2ccccc2)CC1 | 57.3 | 175% (inactive) | -0.43% (inactive) | 102% (inactive) | 7% (inactive) | -22.4% (inactive) | -3.54% (inactive) | -5.95% (inactive) | 104% (inactive) | -0.13 (inactive) | 3% (inactive) | 12% (inactive) |
| COc1ccc(NC(=S)NCCc2c[nH]c3ccccc23)cc1 | 69.3 | 445% (inactive) | -1.97% (inactive) | 111% (inactive) | 1% (inactive) | -13.3% (inactive) | -10.2% (inactive) | -1.54% (inactive) | 108% (inactive) | 0 (inactive) | 8% (inactive) | -6.96% (inactive) |
| Cc1ccc(P(=O)(CSC(=N)N)c2ccc(C)cc2)cc1 | 60.2 | 155% (inactive) | 4.27% (inactive) | 95% (inactive) | 8% (inactive) | 1.61% (inactive) | 2.42% (inactive) | -0.71% (inactive) | 104% (inactive) | 0.3 (inactive) | 35% (inactive) | 4.2% (inactive) |
| CC(=O)OCC(=O)[C@@]1(OC(C)=O)[C@@H](C)C[C@H]2[C@@H]3C[C@H](F)C4=CC(=O)C=C[C@]4(C)[C@@]3(F)[C@@H](O)C[C@@]21C | 61.9 | 157% (inactive) | -11.8% (inactive) | 97.6% (inactive) | -1% (inactive) | 5.99% (inactive) | 1.66% (inactive) | -2.14% (inactive) | 103% (inactive) | -0.015 (inactive) | -2% (inactive) | 4.2% (inactive) |
| CCn1c(O)c(/C=C2\C=Nc3ccccc32)sc1=O | 63.1 | 97.1% (inactive) | -0.31% (inactive) | 108% (inactive) | 1% (inactive) | -3.25% (inactive) | -17.2% (inactive) | 0.06% (inactive) | 97.5% (inactive) | -0.44 (inactive) | 4% (inactive) | -5.68% (inactive) |
| CNc1nc(Nc2ccccc2)nc(OCC(F)(F)F)n1 | 64.8 | 135% (inactive) | 6.95% (inactive) | 98.2% (inactive) | -3% (inactive) | -3.68% (inactive) | 44.3% (inactive) | -7.15% (inactive) | 101% (inactive) | -0.185 (inactive) | -3% (inactive) | 4.2% (inactive) |
| COC(=O)c1cc(OC)c(OC)cc1NC(=O)Nc1ccc(OC)cc1OC | 58.5 | 105% (inactive) | -14.5% (inactive) | 82% (inactive) | 0% (inactive) | 5.38% (inactive) | 11.9% (inactive) | -1.21% (inactive) | 100% (inactive) | -0.205 (inactive) | 7% (inactive) | 13% (inactive) |
| CC(=O)OCC(OC(C)=O)C(OC(C)=O)C(OC(C)=O)C(=O)Nc1cccc(C)c1 (configuration not stated) | 59.9 | 153% (inactive) | -4.52% (inactive) | 110% (inactive) | 3% (inactive) | 4.29% (inactive) | -4.4% (inactive) | 1.1% (inactive) | 97% (inactive) | -0.1 (inactive) | 2% (inactive) | -10.4% (inactive) |
| CN1[C@@H](CC(=O)c2ccccc2)CCC[C@H]1C[C@H](O)c1ccccc1 | 61.3 | 176% (inactive) | 6.4% (inactive) | 93.3% (inactive) | 4% (inactive) | 12.9% (inactive) | -9.53% (inactive) | 3.14% (inactive) | 103% (inactive) | -0.06 (inactive) | 3% (inactive) | -0.8% (inactive) |
| CCSc1nc(O)c(C2OC(=O)c3c2ccc(OC)c3OC)c(=O)n1CC (configuration not stated) | 69.4 | 289% (inactive) | -1.79% (inactive) | 86.4% (inactive) | 2% (inactive) | 15.5% (inactive) | -2.62% (inactive) | -1.36% (inactive) | 101% (inactive) | 0.12 (inactive) | 109% (active) | 20% (inactive) |
| Cn1c(=O)c2c(nc(SCCN3CCCCC3)n2C)n(C)c1=O | 61.5 | 176% (inactive) | -0.27% (inactive) | 85.5% (inactive) | -3% (inactive) | -25.4% (inactive) | -6.3% (inactive) | 1.6% (inactive) | 110% (inactive) | -0.13 (inactive) | -2% (inactive) | -11.9% (inactive) |
| CC(C)c1ccc2[nH]c3c(c2c1)CCCC3=O | 59.4 | 113% (inactive) | 4.27% (inactive) | 97.7% (inactive) | 2% (inactive) | 11.3% (inactive) | 0.1% (inactive) | 1.31% (inactive) | 102% (inactive) | 0.04 (inactive) | 27% (inactive) | -1.65% (inactive) |
| COc1cc([C@@H]2c3cc4c(cc3[C@H](O)[C@H]3COC(=O)[C@H]23)OCO4)cc(OC)c1OC | 63.2 | 180% (inactive) | 38.9% (inactive) | 99.1% (inactive) | 7% (inactive) | 22.7% (inactive) | -1.6% (inactive) | 21% (active) | 102% (inactive) | -0.13 (inactive) | 7% (inactive) | -0.06% (inactive) |
| CC1(C)CC(=O)C(C2(O)C(=O)Nc3ccccc32)CO1 (configuration not stated) | 69 | 183% (inactive) | 11.7% (inactive) | 92.3% (inactive) | 3% (inactive) | 7.56% (inactive) | 0.15% (inactive) | 2.36% (inactive) | 105% (inactive) | 0.12 (inactive) | 12% (inactive) | -16.8% (inactive) |
| COc1ccc2cc[nH]c2c1 | 67.5 | 407% (inactive) | -5.38% (inactive) | 104% (inactive) | 2% (inactive) | -20.2% (inactive) | -3.08% (inactive) | 0.61% (inactive) | 103% (inactive) | 0 (inactive) | 5% (inactive) | -10.9% (inactive) |
| COc1ccc(CCN=C(N)C(C)c2ccccc2)cc1OC (configuration not stated) | 62.6 | 238% (inactive) | 5.69% (inactive) | 93.8% (inactive) | 4% (inactive) | -11.2% (inactive) | -6.07% (inactive) | -1.3% (inactive) | 97.3% (inactive) | -0.04 (inactive) | 5% (inactive) | 7.82% (inactive) |
| O=C(Nc1ccccc1)OCC1CCCN2CCCCC12 (configuration not stated) | 80 | 511% (inactive) | -0.27% (inactive) | 93.9% (inactive) | -2% (inactive) | -23.8% (inactive) | -10.6% (inactive) | 1.1% (inactive) | 112% (inactive) | -0.04 (inactive) | 16% (inactive) | 63% (active) |
| CCN(CC)C(=S)SSC(=S)N(CC)CC | 59.7 | 164% (inactive) | 27.8% (inactive) | 109% (inactive) | 4% (inactive) | 14.2% (inactive) | 3.89% (inactive) | -29.5% (inactive) | 100% (inactive) | -0.13 (inactive) | 4% (inactive) | -0.06% (inactive) |
| COc1ccc(C(=O)/C=C2/c3ccccc3CC(C)(C)N2C)cc1 | 59.8 | 124% (inactive) | 2.93% (inactive) | 99% (inactive) | 3% (inactive) | 23.7% (inactive) | -8.96% (inactive) | -3.68% (inactive) | 98.3% (inactive) | -0.25 (inactive) | 7% (inactive) | -7.5% (inactive) |
| COc1ccc(CCN2CCC(Nc3nc4ccccc4n3Cc3ccc(F)cc3)CC2)cc1 | 44.8 | 112% (inactive) | 16.3% (inactive) | 93.2% (inactive) | -15% (inactive) | 34.8% (inactive) | 1.18% (inactive) | 4.6% (inactive) | 138% (inactive) | 0.415 (inactive) | -38% (inactive) | 10.1% (inactive) |
| CCOCc1cc(C)[nH]c(=O)c1C#N | 60.2 | 225% (inactive) | 3.67% (inactive) | 98.3% (inactive) | 2% (inactive) | 1.78% (inactive) | -6.13% (inactive) | 1.03% (inactive) | 102% (inactive) | -0.21 (inactive) | 7% (inactive) | -4% (inactive) |
